# Measurements as given in PubChem BioAssay AID1631 (National Center for Advancing Translational Sciences (NCATS), 2009).
# About 890 (0.34%) of roughly 260,000 compounds were called active. About 1% were inconclusive and are not listed. The sample holds actives, similar compounds and a random draw of the others, so the mix is not that of the screen. A number with no mark means an inactive call. The call rests on the fitted dose curve; in most records, active means well fitted activation curve with a large enough effect; inconclusive means small, poorly fitted or top-dose-only effect; inactive means no such curve, though single readings can be large or run the other way.
# Target: Pyruvate kinase PKM (Homo sapiens) (UniProt P14618)
# Sequence (P14618 whole entry, looked up, canonical isoform): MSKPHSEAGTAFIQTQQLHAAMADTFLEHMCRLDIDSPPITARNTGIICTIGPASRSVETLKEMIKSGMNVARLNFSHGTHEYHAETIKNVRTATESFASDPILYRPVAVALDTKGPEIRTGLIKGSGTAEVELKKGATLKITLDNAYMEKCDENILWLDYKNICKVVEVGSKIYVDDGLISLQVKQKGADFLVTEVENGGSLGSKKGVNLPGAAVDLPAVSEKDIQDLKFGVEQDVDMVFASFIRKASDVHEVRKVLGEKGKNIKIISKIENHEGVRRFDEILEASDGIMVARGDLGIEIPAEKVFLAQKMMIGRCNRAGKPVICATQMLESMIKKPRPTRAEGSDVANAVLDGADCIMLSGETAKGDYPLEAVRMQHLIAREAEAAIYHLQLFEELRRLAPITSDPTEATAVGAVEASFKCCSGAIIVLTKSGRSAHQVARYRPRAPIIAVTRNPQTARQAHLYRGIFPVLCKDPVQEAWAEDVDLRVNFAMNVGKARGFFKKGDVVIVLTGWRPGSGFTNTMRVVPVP
# Experiment: qHTS Assay for Activators of Human Muscle isoform 2 Pyruvate Kinase; further: nearly all actives have a fitted effect of over 55% in size
# Settings: purified PKM2, Kinase-Glo ATP luminescence; Potency: activation; series mostly up to 57.5 µM; activation: at the top concentration
# Text: NIH Chemical Genomics Center [NCGC] Matthew G. Vander Heiden, M.D., Ph.D. [Harvard Medical School, 77 Avenue Louis Pasteur, Boston, MA 02115] MLPCN Grant: 1 R03 MH085679-01 NCGC Assay Overview: Human pyruvate kinase muscle 2 (hPK-M2) enzyme was supplied as a highly purified (>95% pure) preparation from Harvard Medical School and assayed for its ability to generate ATP from ADP using phosphoenolpyruvate (PEP) as a substrate. ATP generation was detected in a coupled reaction by luciferase-mediated luminescence, an ATP-dependent process. […] The enzyme was assayed at an intermediate level of activity to screen for both inhibitors and activators.
# NCGC Assay Protocol Summary: Three uL of substrate mix (at r.t.) in assay buffer (50 mM Imidazole pH7.2, 50 mM KCl, 7 mM MgCl2, 0.01% Tween 20, 0.05% BSA) was dispensed into white solid bottom 1,536 well microtiter plates so that the final concentrations of substrates in the assay were 0.1 mM ADP and 0.5 mM PEP. 23 nL of compound were delivered by a pin tool and 1 uL of enzyme mix in assay buffer (4 degree Celsius) was added. Plates were incubated at room temperature for 1 hour. Two uL of detection mix (Kinase-Glo, Promega; at 4 degree Celsius protected from light) was added and luminescence read by a ViewLux (Perkin Elmer) at 5 second exposure/plate. Data were normalized to the uninhibited and AC100 inhibition (no enzyme). To monitor activation, the first column contained a titration of the activator, NCGC00031955-01 (16-point 1:2 dilutions in duplicate starting at 57 uM) and the first 16 rows of column 4 contained 57 uM of NCGC00031955-01.
# On the % scale 0 is the no-effect control and ±100 the full control effect; potency means the concentration at half of the fitted maximal effect.
SMILES,activation,Potency
Nc1c(Cl)cc(-c2csc(N3CCCC3c3nc4cc(Cl)c(Cl)cc4n3CCOCCO)n2)cc1Cl (stereo unspecified),0.478%,–
c1ccc(Cc2ccc(OCCn3ccnc3)cc2)cc1,-7.06%,–
Cc1ccc(NC(=S)Nc2ccc(F)cc2)cc1,0.501%,–
O=C(Nc1ccc(Cl)cc1)c1cccc(OC(=S)N2CCOCC2)c1,-0.431%,–
CCC(C)(C)NC(=O)C(c1ccc(O)cc1)N(Cc1ccco1)C(=O)CCC(=O)Nc1ccccn1 (stereo unspecified),-2.21%,–
CC(=O)c1ccc2c(ccc3ccccc32)c1,0.0915%,–
Cc1ccc(C)c(S(=O)(=O)Nc2cccc(-n3cnnn3)c2)c1,–,14.1 µM (active)
CN1CCCN(S(=O)(=O)c2ccc3c(c2)OCCO3)CC1,–,3.55 µM (active)
Cc1ccc2nc(C)cc(N/N=C/c3ccc(F)cc3)c2c1,–,15.8 µM (active)
Cc1ccccc1NC(=O)CSc1nc2ccc(Nc3nc(N4CCOCC4)nc(N4CCOCC4)n3)cc2s1,0.537%,–
Oc1ccc(C2Nc3cccc4cccc(c34)N2)cc1,0%,–
Cc1ccc(NS(=O)(=O)c2cc3c(cc2C)NC(=O)CO3)cc1,–,5.62 µM (active)
Cc1ccc(C)c(S(=O)(=O)Nc2cc(C)on2)c1,-1.53%,–
Cc1cc(NC(=O)CSc2nnc(-c3ccc(Cl)s3)o2)no1,–,2.51 µM (active)
O=C(Nc1cccc(C(F)(F)F)c1)c1cnccn1,-0.998%,–
C=CCNC(=O)CSc1nc2scc(-c3ccco3)c2c(=O)n1CC=C,11.1%,–
Cc1ccc(NC(=O)CSc2cccc3cccnc23)c(C)c1,-0.598%,–
CCn1c(SCc2cc(=O)n3ccsc3n2)nc2ccccc21,-1.44%,–
C/C=C\C=C\C(=O)N1CC2(CC(c3cccc(NC(=O)/C(C)=C\C)c3)=NO2)C[C@H]1C(N)=O (stereo partly specified),–,3.55 µM (active)
CNC(=O)COc1ccc(S(=O)(=O)Nc2ccccc2)cc1,–,10 µM (active)
O=C(NCC1CCCO1)c1cc2c([nH]c3ccccc32)c(-c2ccc(F)cc2)n1 (stereo unspecified),1.73%,–
Cc1ccccc1-c1nnn(CC(=O)c2ccc(S(=O)(=O)N3CCCC3)cc2)n1,–,7.94 µM (active)
CS(=O)(=O)Nc1ccc(C2=NN(S(C)(=O)=O)C(c3cccs3)C2)cc1 (stereo unspecified),20%,–
COc1cc(NC(=O)C2=CC(c3ccc(C)cc3)=NS(=O)(=O)N2C)cc(OC)c1OC,-11.3%,–
O=C(NCc1ccccn1)C1CCN(S(=O)(=O)c2ccc(Br)cc2)CC1,3.51%,–
COc1ccc(C2=NN(C(C)=O)C(c3ccccc3)C2)cc1 (stereo unspecified),14.6%,–

SMILES,activation,Potency
O=C(Cc1ccc(Cl)cc1)NC(=S)Nc1ccccc1O,0.277%,–
C=C(C)Cn1c(SCC(=O)NCc2ccco2)nc2sc3c(c2c1=O)CCC3,13.2%,–
CCCOc1ccc(/C=N/NC(=O)C2CC2)c(OCCC)c1,-0.336%,–
CC(=O)CCC(=O)c1ccc2ccccc2c1,-3.25%,–
Cn1c(SCC(=O)N2CCCCC2)nc2c(c1=O)SCC2,-0.468%,–
CC(=O)c1cc(C#N)c(SCC(=O)Nc2nccs2)nc1C,–,1 µM (active)
COc1ccccc1CN1CCN(C(c2ccccc2)c2ccccc2)CC1,-7.24%,–
O=c1c2ccccc2nnn1CSc1nnnn1-c1ccccc1,–,28.2 µM (active)
COC(=O)COc1ccc(S(=O)(=O)Nc2ccc(NC(C)=O)cc2)cc1,0.72%,–
Fc1ccc(/C=N/Nc2nc(-c3cccnc3)nc3ccccc23)cc1,9.27%,–
O=C(CNC(=O)c1ccc(F)cc1)c1ccccc1,"0.121% [at 11.5 µM, 0% is enzyme alone, no compound]",–
C/C(=N\NC(=O)c1ccoc1C)c1ccccc1O,-13.3%,–
CC(=O)OCCN(CCCn1c(-c2ccncc2)nc2ccccc21)c1nc(-c2ccc(C)cc2)cs1,-0.825%,–
COc1ccc(C(=O)CC(=O)c2ccc(C)cc2)c(O)c1,2.2%,–
N#C[C@]1(S(=O)(=O)c2ccccc2)C[C@@H]2ON=C(c3cccc(Br)c3)[C@@H]2C1,-14.9%,–
CCC(=O)Nc1c(S(=O)(=O)c2ccccc2)c2nc3ccccc3nc2n1Cc1ccccc1,0.876%,–
COC(=O)c1ccccc1NC(=O)C1CCN(C(=O)N2CCOc3ccccc32)CC1,-2.9%,–
CCN(C(=O)COc1ccc(C(=O)c2ccccc2)cc1)c1ccccc1,-0.0123%,–
Cc1ccc(S(=O)(=O)NC2CCCCCC2)cc1C(N)=O,6.43%,–
O=S(=O)(c1ccc2c(c1)OCCO2)N1CCc2ccccc21,9.4%,–
COc1ccc(-n2cc(-c3ccccc3)c3c(=S)nc[nH]c32)cc1,"-7.56% [at 0.46 µM, 0% is enzyme alone, no compound]",–
COc1ccc(NS(=O)(=O)c2ccc(N3CCN(CCO)CC3)c([N+](=O)[O-])c2)cc1,-1.52%,–
O=C(C1CCC(=O)N(C2CC2)C1)N1CCN(c2ccc(Cl)cc2)CC1 (stereo unspecified),6.03%,–
COC(=O)c1[nH]c2cccc(C)c2c1NC(=O)CN1CCCc2ccccc21,1.83%,–
COc1ccccc1-c1nnc(SCC(=O)Nc2cc(C)on2)o1,29.6%,–
O=C(NCCN1CCN(C(=O)c2cccc([N+](=O)[O-])c2)CC1)C(=O)NCc1ccc(Cl)cc1,2.86%,–

SMILES,activation,Potency
COc1ccccc1CCNS(=O)(=O)c1cn(C)nc1C,-9.14%,–
COc1ccc(Cl)cc1NC(=O)c1cccc(N2C(=O)C3CC=CCC3C2=O)c1 (stereo unspecified),1.39%,–
CC(=O)c1cc(C#N)c(SCC(=O)C(C)(C)C)nc1C,-4%,–
CCOC(=O)c1cc(C(=O)Nc2ccc(S(=O)(=O)Nc3ccc(OC)cc3)cc2)nn1C,-2.09%,–
CCCC(C(=O)NC1CCCC1)N(C(=O)Cn1nnc(-c2ccc(C)o2)n1)c1cccc(O)c1 (stereo unspecified),2.14%,–
CC(C)c1ccc(NC(=O)C2CCCN(S(=O)(=O)c3cccnc3)C2)cc1 (stereo unspecified),0.269%,–
O=C(NCc1ccc(Cl)cc1)c1cc2c(nc3sccn32)s1,2.77%,–
Cc1cccc(-n2ncc(Cl)c(Cl)c2=O)c1,-5.55%,–
CCc1ccc(CNC(=O)C2CCN(c3nnc(C)c4c(C)n(-c5ccc(C)cc5)nc34)CC2)cc1,"-0.982% [at 0.46 µM, 0% is enzyme alone, no compound]",–
O=C(Nc1nc2ccc([N+](=O)[O-])cc2s1)c1ccc(S(=O)(=O)N2CCCc3ccccc32)cc1,1.34%,–
COC(=O)c1ccc(CN2CCCC(C(=O)Nc3cccc(-n4cnnn4)c3)C2)cc1 (stereo unspecified),0.254%,–
O=C(Nc1cccc(F)c1)NC1CCCc2ccccc21 (stereo unspecified),-1.74%,–
COc1ccc(C2CC(c3ccc([N+](=O)[O-])cc3)=NN2C(C)=O)cc1 (stereo unspecified),–,12.6 µM (active)
Cc1noc(C)c1CSCC(=O)N(CCC(C)C)c1c(N)n(Cc2ccccc2)c(=O)[nH]c1=O,-5.51%,–
O=C(O)c1cccc2c1C(=O)N(C1CCCC1)C2,–,inactive
O=c1c2ccccc2nc(CSc2nnnn2-c2ccccc2)n1-c1ccccc1,1.59%,–
Cc1ccccc1CN1C[C@@H]2C[C@@H](c3cn(C)nc3-c3ccccc3)N3CCC[C@@]23C1=O,–,5.62 µM (active)
O=C(Nc1ccc(N2CCOCC2)c(Cl)c1)c1ccc(S(=O)(=O)N2CCOCC2)cc1,0.221%,–
COc1ccc(Nc2ncnc3ccc(Br)cc23)c(OC)c1,0.748%,–
CC(=O)c1cc2c(cc1NC(=O)Cn1nc(-c3ccc(F)cc3)ccc1=O)OCO2,7.5%,–
COc1cccc(OCC(O)CNC(=O)c2oc3c(C)c(C)ccc3c2C)c1 (stereo unspecified),-3.96%,–
Cc1ccccc1CN1C[C@@H]2C[C@@H](c3ccc4nsnc4c3)N3CCC[C@@]23C1=O,2.46%,–
CCCn1c(C2CCCN2c2nc(-c3ccc(OC)cc3)cs2)nc2ccccc21 (stereo unspecified),-18.9%,–
O=C(/C=C/c1ccc([N+](=O)[O-])o1)NNC(=O)c1ccc(F)cc1,-6.12%,–
Cc1nc(SCC(=O)Nc2cc(C)on2)c2c(C)c(C)sc2n1,10.7%,–
COc1ccc(C2=NN(C(=O)CCC(=O)O)C(c3cccs3)C2)cc1OC (stereo unspecified),-0.38%,–

SMILES,activation,Potency
COc1ccc(N2CCN(S(=O)(=O)c3ccc4c(c3)NC(=O)C(C)C(=O)N4)CC2)cc1 (stereo unspecified),0.242%,–
CC1CCN(C2=NC(=O)/C(=C/c3ccc(O)cc3)S2)CC1,"-2.26% [at 11.5 µM, 0% is enzyme alone, no compound]",–
CC(=O)N1c2ccc(S(=O)(=O)N3CCCC(C(=O)Nc4cccc(F)c4)C3)cc2CC1C (stereo unspecified),1.41%,–
C[N+](C)(C)CCNC(=O)c1c(O)c2c([nH]c1=O)CCCC2,8.74%,–
CC(C)c1ccc(S(=O)(=O)N2CCN(C(=O)c3ccc(N4CCCC4)c([N+](=O)[O-])c3)CC2)cc1,12.8%,–
O=C(Nc1nnc(S(=O)(=O)N2CCCCCC2)s1)c1cccc(Br)c1,-6.77%,–
CCCOC1CCCN(C(=O)c2cc(COc3cncc(Cl)c3)on2)C1 (stereo unspecified),-0.188%,–
CCS(=O)(=O)Nc1ccc(C2=NN(C(C)=O)C(c3cccs3)C2)cc1 (stereo unspecified),–,4.47 µM (active)
O=C(c1ccc2c(c1)OCCO2)C1CCN(S(=O)(=O)c2cccc(F)c2)CC1,-1.6%,–
O=C(Nc1ccc(S(=O)(=O)Nc2ccccn2)cc1)c1ccccc1,3.96%,–
CC(C)(C)NC(=O)Cn1nnc(-c2ccccc2Cl)n1,7.5%,–
COc1nnc(-c2ccc(C)c(S(=O)(=O)N(C)C)c2)c2ccccc12,-1.4%,–
Cc1cc(NC(=O)c2ccco2)c(=O)n(Cc2c(F)cccc2Cl)c1,0.6%,–
Cc1cc2c(cc1S(=O)(=O)NCc1ccc(Cl)cc1)OCC(=O)N2,9.78%,–
O=C(CCCCCn1c(=S)[nH]c2ccsc2c1=O)NC1CCCCC1,"13.9% [at 0.46 µM, 0% is enzyme alone, no compound]",–
C=CCn1c(SCc2csc(C)n2)nc2scc(-c3ccc(C)o3)c2c1=O,–,10 µM (active)
O=C(c1cc(C(=O)N2CCN(c3ccc(F)cc3)CC2)cc([N+](=O)[O-])c1)N1CCN(c2ccc(F)cc2)CC1,0.063%,–
COc1cccc(Nc2nnc(SCC(=O)N3CC(=O)Nc4ccccc43)s2)c1,-4.51%,–
C=CC(=O)c1ccc2ccccc2c1,–,10 µM (active)
CCOC(=O)C1(Cc2ccccc2C)CCCN(C(=O)c2ccc(COC)o2)C1 (stereo unspecified),1.56%,–
Cc1cc(C(F)(F)F)nc(SCC(=O)Nc2nccs2)n1,8.51%,–
CCOc1ccc(NS(=O)(=O)c2ccc(OCC(=O)NCCCOC)cc2)cc1,7.89%,–
CC(=O)Nc1cccc(Nc2nc(-c3cccs3)nc3ccccc23)c1,3.06%,–
